Our source for the Potency and outcome values is PubChem BioAssay (Tox21).

Records with an inconclusive call do not appear. A number with no mark means an inactive call. The source made the active and inactive calls. Unless noted, calls follow the shape of the dose curve; as a rule, active = well fitted curve in the direction sought with a large enough effect in the repeat runs; inconclusive = weak or mixed curves; inactive = no such curve, though single readings can be large; an effect the other way counts as inactive or inconclusive.

Test [1] in a line: qHTS assay to identify small molecule antagonists of the thyroid receptor (TR) signaling pathway (AID 743065). Also: nearly all actives have a fitted effect of over 55% in size. Also: potency is read from the fitted curve at half-maximal effect. The method, boiled down:
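GH3.TRE-Luc rat pituitary cells (two TREs driving luciferase) were dosed with compound, then stimulated with 1 nM T3 (final) for 23.5 h at 37 C. ONE-Glo luminescence was the read-out, with CellTiter-Fluor fluorescence as the cytotoxicity counter-screen.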

Test [2] deals with thyroid hormone receptor (rat, GH3 cells). The test can be described thus: qHTS assay to identify small molecule agonists of the thyroid receptor (TR) signaling pathway (AID 743066; calls by dose curve). (In qHTS, concentration-response curves come from the screen itself.)
Test [3] can be described thus: qHTS assay to identify small molecule antagonists of the estrogen receptor alpha (ER-alpha) signaling pathway - cell viability counter screen (AID 743074; calls by dose curve; also: nearly all actives have a fitted effect of over 45% in size).
Test [4] is described as follows: qHTS assay to identify small molecule antagonists of the estrogen receptor alpha (ER-alpha) signaling pathway using the BG1 cell line - cell viability counter screen (AID 743081).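 Also: compound given together with 17beta-estradiol as the ER stimulus; series mostly up to about 70 µM; nearly all actives have a fitted effect of over 45% in size.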
In test [5] the target is Aromatase (Homo sapiens) (UniProt P11511). The test can be described thus: qHTS assay to identify aromatase inhibitors (AID 743083). Also: series mostly up to about 70 µM; nearly all actives have a fitted effect of over 55% in size.
Sequence of Aromatase (Homo sapiens) (P11511 whole entry, looked up): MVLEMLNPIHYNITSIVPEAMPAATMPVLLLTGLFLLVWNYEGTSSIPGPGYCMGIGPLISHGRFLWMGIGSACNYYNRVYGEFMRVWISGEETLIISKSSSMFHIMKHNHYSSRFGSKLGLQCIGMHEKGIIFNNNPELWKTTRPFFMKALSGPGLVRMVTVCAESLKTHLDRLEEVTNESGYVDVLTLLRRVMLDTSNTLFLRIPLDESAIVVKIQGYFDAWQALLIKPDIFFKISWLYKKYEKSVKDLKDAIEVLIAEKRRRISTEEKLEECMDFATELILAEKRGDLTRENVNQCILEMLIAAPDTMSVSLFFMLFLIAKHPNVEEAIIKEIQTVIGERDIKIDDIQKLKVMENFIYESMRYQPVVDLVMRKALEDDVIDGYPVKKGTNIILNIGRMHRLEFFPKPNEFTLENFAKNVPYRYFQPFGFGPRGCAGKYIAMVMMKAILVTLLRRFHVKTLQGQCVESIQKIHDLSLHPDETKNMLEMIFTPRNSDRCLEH
A short description of test [6]: qHTS assay to identify aromatase inhibitors - cell viability counter screen (AID 743084).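 Also: cells stimulated with testosterone during compound exposure; nearly all actives have a fitted effect of over 55% in size.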
The target of test [7] is Aryl hydrocarbon receptor (Homo sapiens) (UniProt P35869). The test can be described thus: qHTS assay to identify small molecule that activate the aryl hydrocarbon receptor (AhR) signaling pathway (AID 743085). Also: nearly all actives have a fitted effect of over 15% in size. Also: potency is read from the fitted curve at half-maximal effect.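 As to activation: HG2L7.5c1 human HepG2 liver cells with stably integrated DRE-driven firefly reporter; series mostly up to about 70 µM.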 The essentials:
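A multiplexed format paired cell viability (CellTiter-Fluor fluorescence) with AhR-dependent luciferase output (ONE-Glo luminescence) in the same wells of HepG2 DRE-luc cells after 24 h compound exposure at 37C.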

Test [8] in a line: qHTS assay to identify small molecule that activate the aryl hydrocarbon receptor (AhR) signaling pathway - cell viability counter screen (AID 743086).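 Also: HepG2 liver cells carrying the AhR DRE luciferase reporter; series mostly up to about 70 µM; nearly all actives have a fitted effect of over 45% in size.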 The essentials:
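HepG2-AhR-luc (HG2L7.5c1) cells, 4000/well, treated 24 h at 37 C with compound; viability measured as CellTiter-Fluor fluorescence after 30 min in the same wells as the luciferase read.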

The target in test [9] is Peroxisome proliferator-activated receptor gamma (Homo sapiens) (UniProt P37231). As to the kind of experiment: qHTS assay to identify small molecule agonists of the peroxisome proliferator-activated receptor gamma (PPARg) signaling pathway (AID 743094; active = well fitted activation curve with a large enough effect in the signal ratio in the repeat runs, not every such curve was filed as active; the % refers to the signal ratio). The essentials: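 HEK293H PPARg-bla cells, 5 h settle at 37C/5% CO2; compound (DMSO) 17 h, 37C; B/G FRET substrate 1 h RT; fluorescence intensity read-out. qHTS format.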
Sequence of Peroxisome proliferator-activated receptor gamma (Homo sapiens) (P37231 whole entry, looked up): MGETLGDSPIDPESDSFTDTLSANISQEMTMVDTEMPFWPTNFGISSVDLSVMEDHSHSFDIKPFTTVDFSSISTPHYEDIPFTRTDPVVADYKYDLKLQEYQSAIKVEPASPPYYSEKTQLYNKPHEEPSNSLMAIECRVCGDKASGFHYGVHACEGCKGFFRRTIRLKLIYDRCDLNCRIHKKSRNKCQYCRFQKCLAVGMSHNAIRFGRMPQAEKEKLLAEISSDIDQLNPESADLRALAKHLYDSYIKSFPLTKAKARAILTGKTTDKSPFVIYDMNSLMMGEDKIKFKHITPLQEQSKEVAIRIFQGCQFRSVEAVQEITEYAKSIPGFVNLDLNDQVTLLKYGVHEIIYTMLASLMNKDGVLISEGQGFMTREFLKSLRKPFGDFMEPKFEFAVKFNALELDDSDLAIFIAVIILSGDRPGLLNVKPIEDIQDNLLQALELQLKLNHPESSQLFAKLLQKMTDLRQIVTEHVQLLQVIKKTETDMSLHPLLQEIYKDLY

For test [10] the target is unchanged. The test can be described thus: qHTS assay to identify small molecule antagonists of the peroxisome proliferator-activated receptor gamma (PPARg) signaling pathway (AID 743191; calls by dose curve; also: series mostly up to about 63 µM; nearly all actives have a fitted effect of over 30% in size). The method, boiled down:
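GeneBLAzer PPARg UAS-bla HEK293H cells, 5 h post-plating, exposed to compounds 17 h at 37C. LiveBLAzer B/G FRET substrate added for 1 h at room temperature; beta-lactamase reporter read by fluorescence intensity.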

Test [11] is described as follows: qHTS assay to identify small molecule antagonists of the peroxisome proliferator-activated receptor gamma (PPARg) signaling pathway - cell viability counter screen (AID 743194). Also: nearly all actives have a fitted effect of over 55% in size. The essentials:
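Cytotoxicity counter screen in PPARg-bla HEK293H cells, same wells as reporter assay. Compounds plus 50 nM rosiglitazone (final) for 17 h at 37 C, then viability read by CellTiter-Glo luminescence.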

Test [12] is described as follows: qHTS assay for small molecule agonists of the antioxidant response element (ARE) signaling pathway (AID 743202; active = well fitted activation curve with a large enough effect in the signal ratio in the repeat runs, not every such curve was filed as active; the % refers to the signal ratio). The method, boiled down:
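HepG2 ARE-bla cells; 16 h treatment at 37 C; FRET-based beta-lactamase fluorescence read after 2 h substrate incubation at room temperature.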

Test [13] in a line: qHTS assay for small molecule agonists of the antioxidant response element (ARE) signaling pathway - cell viability counter screen (AID 743203; calls by dose curve; also: nearly all actives have a fitted effect of over 55% in size). The essentials: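 Luminescence read-out (CellTiter-Glo, 30 min at room temperature) measured cell viability in the same wells as the ARE beta-lactamase reporter. HepG2 ARE-bla cells were treated with compounds for 16 hrs at 37C/5% CO2.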

Test [14] is described as follows: qHTS assay for small molecule activators of the heat shock response signaling pathway - cell viability counter screen (AID 743209). Also: nearly all actives have a fitted effect of over 50% in size. The essentials:
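HSE-bla HeLa; 1500 cells/well; overnight 37 C, 5% CO2; compound 5 h 37 C; LiveBLAzer B/G substrate 2.5 h RT; CellTiter-Glo 30 min RT; luminescence.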

A short description of test [15]: qHTS assay for small molecule activators of the heat shock response signaling pathway (AID 743210; active = well fitted activation curve with a large enough effect in the signal ratio in the repeat runs, with a control signal flat, not every such curve was filed as active; the % refers to the signal ratio;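 also: HeLa cells with beta-lactamase reporter driven by heat shock elements; series mostly up to about 63 µM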). The method, boiled down:
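Following overnight attachment, HSE-bla HeLa cells received test compounds for 5 h at 37 C; beta-lactamase activity was then detected via FRET substrate fluorescence.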

Test [16] in a line: qHTS assay to identify small molecule agonists of the peroxisome proliferator-activated receptor delta (PPARd) signaling pathway - cell viability counter screen (AID 743211). Also: nearly all actives have a fitted effect of over 55% in size. The method, boiled down:
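Tox21 library compounds, delivered in DMSO, were incubated 17 h with PPARd-bla HEK293H cells; cytotoxicity was taken from CellTiter-Glo luminescence read 30 min after reagent addition.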

The target in test [17] is Estrogen receptor (Homo sapiens) (UniProt P03372). The test can be described thus: qHTS assay to identify small molecule agonists of the estrogen receptor alpha (ER-alpha) signaling pathway (AID 743075; calls by dose curve).
Sequence of Estrogen receptor (Homo sapiens) (P03372 whole entry, looked up): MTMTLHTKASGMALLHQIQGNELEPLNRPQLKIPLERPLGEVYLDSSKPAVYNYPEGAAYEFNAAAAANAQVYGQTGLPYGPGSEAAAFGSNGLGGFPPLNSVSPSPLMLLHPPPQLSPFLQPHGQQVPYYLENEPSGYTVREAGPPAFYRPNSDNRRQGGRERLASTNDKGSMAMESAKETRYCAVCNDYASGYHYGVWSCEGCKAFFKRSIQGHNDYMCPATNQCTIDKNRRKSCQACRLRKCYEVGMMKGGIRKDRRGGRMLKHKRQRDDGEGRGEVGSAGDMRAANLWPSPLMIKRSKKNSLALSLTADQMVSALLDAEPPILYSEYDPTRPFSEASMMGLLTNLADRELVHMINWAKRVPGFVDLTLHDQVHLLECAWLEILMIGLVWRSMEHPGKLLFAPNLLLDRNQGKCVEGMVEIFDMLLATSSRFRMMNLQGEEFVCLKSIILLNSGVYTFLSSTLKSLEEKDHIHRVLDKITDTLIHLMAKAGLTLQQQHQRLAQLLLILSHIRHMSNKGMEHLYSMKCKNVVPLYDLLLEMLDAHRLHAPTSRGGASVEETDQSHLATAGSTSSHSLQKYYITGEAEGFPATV
For test [18] the target is unchanged. As to the kind of experiment: qHTS assay to identify small molecule agonists of the estrogen receptor alpha (ER-alpha) signaling pathway using the BG1 cell line (AID 743079). Also: nearly all actives have a fitted effect of over 20% in size.
A short description of test [19]: qHTS assay to identify small molecule antagonists of the estrogen receptor alpha (ER-alpha) signaling pathway using the BG1 cell line (AID 743080; calls by dose curve; also: series mostly up to about 70 µM; nearly all actives have a fitted effect of over 25% in size). The method, boiled down: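 Antagonist mode: compounds in DMSO were pinned onto BG1-Luc-4E2 cells alongside 17beta-estradiol agonist, incubated 21.5 h, and ERE-driven luciferase measured with ONE-Glo. Cytotoxicity was multiplexed using CellTiter-Fluor fluorescence.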

Test [20] deals with Estrogen receptor (Homo sapiens) (UniProt P03372). As to the kind of experiment: qHTS assay to identify small molecule antagonists of the estrogen receptor alpha (ER-alpha) signaling pathway (AID 743069; active = well fitted curve in the direction sought with a large enough effect in the signal ratio in the repeat runs, not every such curve was filed as active; the % refers to the signal ratio). The essentials: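 In this cell-based reporter format, GripTite HEK293 cells harbouring ER-alpha-UAS-bla were grown overnight with 2% charcoal-stripped FBS, dosed with DMSO-dissolved compounds, then challenged with 17beta-estradiol. After 18 hr at 37C, beta-lactamase activity was detected by FRET fluorescence.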

Sequence of Aryl hydrocarbon receptor (Homo sapiens) (P35869 whole entry, looked up): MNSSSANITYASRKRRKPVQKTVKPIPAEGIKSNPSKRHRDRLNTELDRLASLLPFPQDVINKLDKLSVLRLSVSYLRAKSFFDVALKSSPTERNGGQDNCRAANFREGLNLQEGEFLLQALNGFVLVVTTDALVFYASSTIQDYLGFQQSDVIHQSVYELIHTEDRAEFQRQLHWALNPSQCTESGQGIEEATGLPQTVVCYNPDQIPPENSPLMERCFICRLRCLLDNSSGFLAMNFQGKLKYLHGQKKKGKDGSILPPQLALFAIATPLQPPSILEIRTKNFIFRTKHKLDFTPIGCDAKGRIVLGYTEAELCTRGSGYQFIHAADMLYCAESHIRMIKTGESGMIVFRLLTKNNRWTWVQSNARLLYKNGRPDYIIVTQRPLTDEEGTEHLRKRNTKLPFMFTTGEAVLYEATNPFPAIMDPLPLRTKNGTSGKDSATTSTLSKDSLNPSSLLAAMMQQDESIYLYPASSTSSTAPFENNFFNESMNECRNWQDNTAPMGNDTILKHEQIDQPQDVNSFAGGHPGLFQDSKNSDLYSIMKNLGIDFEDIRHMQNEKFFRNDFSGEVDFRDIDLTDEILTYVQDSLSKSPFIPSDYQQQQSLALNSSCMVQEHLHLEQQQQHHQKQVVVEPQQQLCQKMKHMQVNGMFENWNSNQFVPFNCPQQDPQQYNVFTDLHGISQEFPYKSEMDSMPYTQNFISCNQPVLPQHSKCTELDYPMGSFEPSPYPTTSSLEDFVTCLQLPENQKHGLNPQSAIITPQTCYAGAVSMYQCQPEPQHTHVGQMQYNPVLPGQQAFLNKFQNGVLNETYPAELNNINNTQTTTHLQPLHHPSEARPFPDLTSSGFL

`CC(C)CC(C)(N)C#N` (configuration not stated): the Potency entry in test [1], in test [3], in [6], in [7], in [8] and in [9] was “inactive” each time. In addition, the Potency result in test [10] and in [12] was “inactive” throughout. The outcome in [2], in [4], in test [5], in test [11], in [13] and in [14] was inactive. For the same compound, the outcome in test [15] and in test [16] was inactive.
As for `[Ca+2]`, the Potency result in test [1], in [3], in test [6], in test [7], in test [8] and in test [9] was “inactive” throughout. For the same compound, the Potency entry in [10] was “inactive”. The outcome in test [2], in test [4], in test [5], in test [11], in test [13] and in [14] was inactive. In addition, the outcome in [15] and in test [16] was inactive.
`Cc1ncc([C@@H](CCCCCCc2ccc3c(n2)NCCC3)CC(=O)O)cn1`: the Potency entry in [1], in [3], in [17], in test [18], in test [19] and in [7] was “inactive” throughout. Also, the result in test [2], in [4], in [5], in [13], in test [14] and in test [15] was inactive. In test [16], the compound was called inactive.
Turning to `O=C(O)CNC(=O)c1ccccc1`, the Potency result in test [1], in [3], in test [6], in test [7] and in test [8] was “inactive” in each case. Also, the outcome in [2], in [4], in [5], in test [11], in test [13] and in test [14] was inactive. The call in [15] was inactive.
`COC(=O)Nc1ccc(Cl)c(Cl)c1`: the Potency in test [1] and in test [7] was 60.8 µM (active) throughout. In addition, the compound was classed as inactive in [2], in test [4], in test [5], in test [11], in test [13] and in test [14]. The outcome in [15] and in test [16] was inactive. The Potency result in test [3], in [6], in test [8], in [9], in test [10] and in [12] was “inactive” each time.
As for `CC(C)(C#N)Nc1nc(Cl)nc(NC2CC2)n1`, the Potency entry in test [1], in [3], in [6], in test [8], in test [9] and in [10] was “inactive” each time. Also, in test [12], the Potency result is “inactive”. The result in test [2], in test [4], in test [5], in test [11], in test [13] and in test [14] was inactive. Also, the result in test [15] and in test [16] was inactive.
`COc1ccccc1OCC1CNC(=O)O1` (configuration not stated): the Potency entry in test [1], in test [3], in test [6], in test [7], in test [8] and in test [9] was “inactive” each time. The compound was classed as inactive in test [2], in test [4], in test [5], in test [11], in [14] and in test [15]. The compound was classed as inactive in [16].
On to `CCC(=O)OCc1ccccc1`, for which the Potency entry in test [1], in test [3], in [6], in test [7], in test [8] and in test [9] was “inactive” each time. Also, the Potency entry in [10] and in test [12] was “inactive” each time. Besides, the compound was classed as inactive in test [2], in test [4], in test [5], in test [11], in test [13] and in [14]. Also, the call in test [15] and in test [16] was inactive.
Consider `COc1cc(-c2ccc(=O)[nH]n2)ccc1OC(F)F`, for which the Potency result in [1], in test [3], in [17], in test [19], in [6] and in test [8] was “inactive” throughout. In addition, the Potency entry in test [9] and in test [12] was “inactive” throughout. Besides, the result in test [2], in [4], in [5], in [11], in [13] and in [14] was inactive. Moreover, the compound was called inactive in [15] and in test [16].
With `N[C@H](C(=O)O)[C@@H](O)c1ccc(O)c(O)c1`, the outcome in test [2], in test [4], in [5], in test [11], in [13] and in [14] was inactive. Also, the outcome in [15] and in [16] was inactive. Moreover, the Potency result in test [20], in test [3], in test [17], in [18], in test [19] and in test [6] was “inactive” throughout. In addition, the Potency result in [7], in test [8], in test [9] and in test [10] was “inactive” in each case.
Take `C[N+]1(C)[C@@H]2CC(OC(=O)[C@H](CO)c3ccccc3)C[C@H]1[C@@H]1O[C@@H]12` (some centres not stated): the result in test [2], in test [4], in test [5], in test [11], in test [13] and in test [14] was inactive. Moreover, the compound was called inactive in test [15] and in test [16]. Besides, the Potency entry in [20], in test [3], in test [17], in [18], in test [19] and in test [6] was “inactive” each time. Further, the Potency entry in [7], in test [8], in [9] and in test [10] was “inactive” each time.
Regarding `CCNS(=O)(=O)c1ccc(C)cc1`, the call in [2], in [4], in test [5], in test [13], in test [14] and in test [15] was inactive. Further, the call in test [16] was inactive. For the same compound, the Potency result in test [20], in test [3], in [17], in test [18], in test [19] and in test [6] was “inactive” throughout. Besides, the Potency entry in test [7], in [8], in test [9] and in test [10] was “inactive” throughout.
Consider `CC(C)C(=O)OC(=O)C(C)C`, for which the Potency result in test [1], in [3], in test [8] and in test [12] was “inactive” throughout. Also, the result in test [2], in [4], in test [14], in [15] and in [16] was inactive.
Consider `C[N+]12CCC(CC1)C(OC(=O)C(O)(c1ccccc1)c1ccccc1)C2` (configuration not stated), for which the Potency entry in test [1], in [3], in test [6], in [8], in test [9] and in [10] was “inactive” in each case. The compound was classed as inactive in test [2], in [4], in test [11] and in test [14].
Take `NC(CCC(=O)O)C(=O)O` (configuration not stated): the compound was called inactive in test [2], in test [4], in test [5], in test [11], in test [13] and in test [14]. In test [16], the compound was classed as inactive. Moreover, the Potency entry in test [20], in test [3], in test [17], in test [18], in test [19] and in test [6] was “inactive” each time. Also, the Potency entry in test [7], in test [8], in [9], in test [10] and in [12] was “inactive” each time.
